Cycloheximide cs: Cycloheximide Counterscreen for Small Molecule Inhibitors of Shiga Toxin; cell reporter, cycloheximide protein synthesis inhibition counterscreen; max response, %; 12% of 300,000 active; AID 2314, 2010; in the data active = max response mostly above about 13%, no sharp cut-off; inactive = mostly below about 14%; note: read at 38.3 µM for the half of the compounds with a filed dose; 0% is about no effect
LmPK inhibitor: qHTS Assay for Inhibitors of Leishmania Mexicana Pyruvate Kinase (LmPK). Potency, µM (highest dose often 57.5 µM), without a hit: at the highest dose activity change, negative = inhibition, most hits filed as inhibitors. 0.37% of 290,000 active. AID 1721, 2009. Q27686. purified LmPK, Kinase-Glo ATP luminescence, 1 h; note: potency is the fitted concentration of half-maximal effect; % is set by controls: 0 for no effect and ±100 for the full control effect
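0.1 nM LmPK, 0.5 mM PEP, 0.1 mM ADP; 50 mM imidazole pH 7.2, 7 mM MgCl2, 50 mM KCl; 1 h RT. Kinase-Glo luminescence readout, normalized to no-enzyme (full inhibition) and uninhibited wells.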
Shiga inhibitor: A qHTS for Small Molecule Inhibitors of Shiga Toxin. Vero cells, Shiga toxin protein synthesis inhibition reporter. 9.2% of 290,000 active. AID 2315, 2010. inhibition, % at 38.7 µM; in the data active = inhibition mostly above about 28%, no sharp cut-off; inactive = mostly below about 43%; note: 0% is about no effect
RE007 growth inh: qHTS Assay for Inhibitors of the HIV-1 protein Vpr | AID 651644, 2012 | 0.21% of 360,000 active | Potency, µM (highest dose often 92.2 µM), for inactives: top-dose activity change, negative = less growth, actives largely listed as inhibitors | S. pombe RE007 Vpr strain, BacTiter-Glo ATP luminescence, 24 h; active = well fitted falling curve with a large enough effect; inconclusive = small, poorly fitted or top-dose-only effect; inactive = no such curve, though single readings can be large or run the other way; note: potency is the fitted concentration of half-maximal effect; % is set by controls: 0 for no effect and ±100 for the full control effect; nearly all actives have a fitted effect of over 50% in size
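Fission yeast RE007 carrying one integrated HIV-1 vpr copy, seeded at OD 0.01 in PMG+AL medium with 23 nL pinned compound. Grown 24 h at 30 degrees; viability read by BacTiter-Glo luminescence after 5 min.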
Giardia FBPA inh: qHTS Assay for Inhibitors of Fructose-1,6-bisphosphate Aldolase from Giardia Lamblia | A8B2U2 | purified Giardia FBPA | Potency, µM (series often up to 59.6 µM), inactives show at the highest dose activity, negative = inhibition, hits mostly inhibitors | 0.71% of 290,000 active | AID 2451, 2010; note: potency is the fitted concentration of half-maximal effect; % is set by controls: 0 for no effect and ±100 for the full control effect; nearly all actives have a fitted effect of over 55% in size
Target sequence (A8B2U2 whole entry, looked up): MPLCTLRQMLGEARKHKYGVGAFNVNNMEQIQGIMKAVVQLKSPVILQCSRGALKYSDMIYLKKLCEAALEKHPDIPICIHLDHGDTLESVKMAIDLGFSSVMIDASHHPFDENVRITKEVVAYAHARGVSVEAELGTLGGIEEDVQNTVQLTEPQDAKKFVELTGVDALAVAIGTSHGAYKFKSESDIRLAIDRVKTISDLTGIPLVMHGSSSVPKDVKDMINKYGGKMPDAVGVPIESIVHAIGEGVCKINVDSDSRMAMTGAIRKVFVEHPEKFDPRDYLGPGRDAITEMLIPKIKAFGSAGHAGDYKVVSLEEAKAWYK
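40 nM FBPA preincubated 10 min at RT with compound (up to 57.5 uM final), then substrate plus GAPDH/TPI/NAD/arsenate coupling and diaphorase/resazurin added. Fluorescence read after 20 min at RT, 525/598 nm.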
TbPYK inhibitor: qHTS of Trypanosoma Brucei Inhibitors; TbPYK enzyme, Kinase-Glo Plus ATP luminescence, 45 min; Potency, µM (doses to about 76.8 µM), for inactives: top-dose activity, negative = inhibition, actives largely listed as inhibitors; AID 624173, 2012; 0.12% of 410,000 active; pyruvate kinase (Trypanosoma brucei), Q57TT1; note: potency is the fitted concentration of half-maximal effect; % is set by controls: 0 for no effect and ±100 for the full control effect; nearly all actives have a fitted effect of over 50% in size
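TbPYK + substrate in 50 mM TEA pH 7.2, 100 mM KCl, 10 mM MgCl2, 0.05% BSA, 0.01% Tween-20; cpd pinned; ADP 130 uM final; 45 min RT; Kinase-Glo Plus 10 min; luminescence endpoint.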
* hit, by the source's call; ? = inconclusive; / = no result given; [ ] = dose if it differs, or a comment. The full list was thinned out, with hits kept by preference. Unless noted, calls come from the whole dose curve; as a rule, active = well fitted curve in the direction sought with a large enough effect; inconclusive = small, poorly fitted or top-dose-only effect, or another doubt; inactive = no such curve, though single readings can be large; an effect the other way counts as inactive or inconclusive.

SMILES	Cycloheximide cs	LmPK inhibitor	Shiga inhibitor	RE007 growth inh	Giardia FBPA inh	TbPYK inhibitor
Cc1ccc(OCc2cc(C(=O)N(C)CC3CCOCC3)no2)cc1C	77*	-5%	133*	1%	-9%	-5%
COc1ccccc1NC(=O)N(Cc1ccco1)C1CCN(C(C)=O)CC1	/	/	/	/	/	1%
COc1cccc(OCC(=O)NC2CC(=O)N(c3cccc(OC)c3)C2)c1 (configuration not stated)	/	/	/	/	/	-1%
CCSc1nnc(NC(=O)C2CC(=O)N(Cc3ccccc3)C2)s1 (configuration not stated)	10	-16%	-10	-15%	-12%	1%
CCOC(=O)N1CCN(C(=O)COc2ccc3ccccc3c2Br)CC1	0	0%	-5	3%	/	3%
COc1ccc(-c2cc3nc(C)c(CCC(=O)N4CCN(c5ccccc5)CC4)c(C)n3n2)c(OC)c1	/	/	/	/	/	-2%
CN(C)c1ccc(-c2sc(Nc3ccccc3)n[n+]2-c2ccc(F)cc2)cc1	36*	-4%	50*	-11%	-15%	-7%
O=C(Nc1ccccn1)c1ccc2ccccc2n1	66*	?	81*	-29%	1%[12.9 µM]	-14%
CN(CC(=O)O/N=C(\N)c1ccccn1)S(=O)(=O)c1ccccc1	17	-4%	44*	5%	5%	-4%
Cc1c(C=O)c(Cl)n(C)c(=O)c1C#N	7	-8%	-5	2%	10µM*	0%
On1onc2c3cc(-c4ccccc4)nc3ccc21	69*	-4%	128*	-8%	-27%	-2%
CCc1ccc(S(=O)(=O)NCc2ccc3c(c2)CCN3C(=O)c2ccc(C)cc2)cc1	/	/	/	/	/	-6%
COC(=O)c1cccc(C(=O)Nc2ccc(C)cc2)n1	45*	-28%	80*	-29%	-4%	-1%
O=C(CSc1nnnn1-c1ccc(Cl)cc1)NC(=O)Nc1ccc2c(c1)OCCO2	29*	0%	72*	-14%	5%	-6%
CCc1ccc(Nc2nc(C)cc(C)n2)cc1	53*	-1%	52*	-3%	?	1%
COc1cc(CNCc2ccco2)ccc1OCc1ccccc1	33*	-4%	61*	-6%	-10%	3%
COc1ccc(N2C(=O)CC(Sc3n[nH]c(-c4ccccc4)n3)C2=O)cc1 (configuration not stated)	-2	11%	11	18µM*	-20%	-20%
N/C(=N\OC(=O)Oc1ccccc1)c1ccc(Br)cc1	-4	-12%	-22	-25%	5%	1%
CCN(CC)CCNC(=O)C1CCN(c2cc(C)nc3c(-c4ccc(Cl)cc4)c(C)nn23)CC1	/	/	/	/	/	7%
COc1cccc(OCCNc2ccc([N+](=O)[O-])cn2)c1	/	/	/	-4%	/	1%
COc1ccc(S(=O)(=O)NC(C(=O)OCC(=O)Nc2ccc(N3CCOCC3)cc2)C(C)C)cc1 (configuration not stated)	/	/	/	2%	/	-2%
Cc1cc(C)cc(NC(=O)Nc2cnccn2)c1	-6	-11%	31	-8%	/	6%
Cc1nnc(SCc2ccc(Cl)cc2Cl)[nH]c1=O	12*	5%	22	16%	-3%	6%
Nc1ccc(S(=O)(=O)N2CCC(Cc3ccccc3)CC2)cc1	-4	-3%	-5	-3%	8%	29%
COc1ccc(NC(=O)c2cccn(CC=C(C)C)c2=O)cc1	40*	8%	58*	-6%	3%	-3%
SMILES	Cycloheximide cs	LmPK inhibitor	Shiga inhibitor	RE007 growth inh	Giardia FBPA inh	TbPYK inhibitor
CC(c1ccco1)N(C(=O)Nc1ccc(Cl)cc1)c1ccccn1 (configuration not stated)	11*	3%	12	-23%	-2%	-2%
c1csc(-c2nnc(N3CCOCC3)c3ccccc23)c1	2	-5%	-9	13%	1%	-5%
Oc1ccccc1-c1cc(-c2ccccc2Cl)[nH]n1	25*	-28%	101*	?	27%	-3%
CCCn1c(N)c(Sc2ccccc2[N+](=O)[O-])c(=O)n(CCC)c1=O	-4	7%	-3	24%	-1%	2%
Nc1nc2ccccc2n1/N=C/c1ccc(-c2ccccc2)o1	25*	2%	72*	-23%	-13%	-1%
Cc1cc(C)cc(C(O)c2ncc(-c3ccc(F)cc3)[nH]2)c1 (configuration not stated)	/	/	/	-10%	/	0%
Cc1ccc(-c2cc(-c3ccccc3)nc(N/N=C/c3cccnc3)n2)cc1	/	/	/	-10%	/	2%
c1ccc(CN=C2NN=C(c3cc4ccccc4o3)CS2)cc1	26*	-1%	44*	8%	11%	0%
CCOc1ccc(C2C(=O)N(C3CCCCCC3)CC(=O)N2CCC2=CCCCC2)cc1OC (configuration not stated)	/	/	/	/	/	-2%
OC(COc1cccc2ccccc12)CN1CCOCC1 (configuration not stated)	/	/	/	6%	/	1%
Cc1ccc2oc(-c3ccccc3)nc2c1	45*	16µM*	70*	-9%	-8%	-7%
Cc1cc(C(=O)N/N=C2\CC(=O)CC(C)(C)C2)c(C)n1-c1ccc(F)cc1	1	3%	26	2%	0%	-13%
O=C(/C=C/c1ccc(N2CCC(c3ccccc3)=N2)cc1)c1ccccc1	39*	3%	80*	-7%	-5%	3%
Cc1ccccc1C(=O)NC(C(=O)Nc1nc2c(s1)CCCC2)C(C)C (configuration not stated)	17*	1%	31*	-5%	-5%	-1%
Cc1csc2ncc(C(=O)Nc3ccc4c(c3)OCCO4)c(=O)n12	59*	15%	117*	-5%	21%	-2%
Oc1cccc(/C=N/Nc2ncnc3c2ncn3Cc2ccccc2)c1	18*	0%	53*	12%	1%	-13%
COc1ccc(N2CCN(S(=O)(=O)c3c(C)nc4sc(C)cn4c3=O)CC2)cc1	/	/	/	/	/	-3%
O=C(CCCN1C(=O)/C(=C/c2ccccc2Cl)SC1=S)Nc1cccnc1	29*	-9%	42*	-19%	/	2%
CCOc1ccc2[nH]c3c(NCCC(C)C)ncnc3c2c1	14*	2%	29	14%	-10%	2%
CCCCOc1cccc(C(=O)Nc2cc(NC(=O)c3ccco3)ccc2OC)c1	/	/	/	/	/	-6%
O=C1CCC(c2ccccc2)=NN1	6	1%	25	-15%	0%	-18%
CCCCn1c(N)c(N(CCOC)C(=O)c2ccc(-c3ccc(C(C)=O)cc3)o2)c(=O)[nH]c1=O	/	/	/	0%	/	-4%
CC1(C)OC(=O)C(=Cc2ccc(-c3ccc(Cl)c(C(=O)O)c3)o2)C(=O)O1	8	32%	-15	43%	-16%	16µM*
COc1ccc(OC)c(CCNC(=O)c2cc3c(s2)-c2c(C)cccc2OC3)c1	/	/	/	/	/	0%
CCC(=O)n1nc(-c2ccccc2)nc1NCc1ccccc1	23*	-3%	71*	6%	3%	-3%

Screening results: PubChem, National Center for Advancing Translational Sciences (NCATS)
